In the library only some 1.4% were active in any assay of this set; here they are far more common.
PriA SSB inh: K. pneumoniae PriA-SSBct interaction inhibition; AlphaScreen SSBct-PriA binding, biotinylated peptide; inhibition, % at 33 µM; 430,000 compounds, 0.6% hits; AID 1272365; in the data active means inhibition mostly above about 37%, no sharp cut-off; inactive means mostly below about 20%;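 further: plate controls were negative control peptide for no effect and reference peptide for full effect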
Mtb hypoxia inh: reduces hypoxia-regulated biosensor signal in M. tuberculosis; M. tuberculosis hypoxia-regulated fluorescent reporter, fluorescence; fluorescence inhibition, % (concentration not given with the values); 300,000 compounds, 0.1% hits; in the data active means fluorescence inhibition mostly above about 23%, no sharp cut-off; inactive means mostly below about 17%
CCHFV vOTU inh: blocks the CCHF virus ovarian tumor domain protease; CCHFV vOTU protease, Pep-AMC fluorescence; inhibition, % at 11.5 µM; 370,000 compounds, 0.55% hits; AID 651958; in the data active means inhibition above about 30%; further: 0% = vehicle wells with enzyme and 100% = no enzyme wells
RN4220 kill: S. aureus RN4220 growth inhibition | OD600, 16 h | inhibition, % (no concentration beside the values) | 330,000 compounds, 0.33% hits | AID 1259311; in the data active means inhibition above about 85%;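 further: plate controls were untreated cells for no effect and reference antibiotic for full effect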
Sa ugtP lethal: growth inhibition of S. aureus ugtP deletion strain | S. aureus RN4220 ugtP deletion, OD600 growth, 16 h | growth inhibition, % (no concentration beside the values) | 330,000 compounds, 0.54% hits | AID 1259309; in the data active means growth inhibition above about 68%;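 further: plate controls were untreated wells for no effect and antibiotic for full effect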
Numbers without * were called inactive; · = no result given; + = active, no number; ! = a repeat was not active.

SMILES | PriA SSB inh | Mtb hypoxia inh | CCHFV vOTU inh | RN4220 kill | Sa ugtP lethal
CN1c2ccccc2C(C)(C)C12C=Cc1cc(O)ccc1O2 (centres undefined) | 39* | 3 | 8 | 3 | 3
Cc1c(CN(C)C)c2c(n1C)C(=O)c1ccc(Br)cc1-2 | 24 | 11 | -17 | 5 | 0
CCOC(=O)C1=C(C)NC2=C(C(=O)c3ccccc32)C1c1ccc(O)cc1 (centres undefined) | 52* | 2 | 20 | 2 | -14
C[n+]1c(-c2ccccc2)cc(CCCCc2cc(-c3ccccc3)[n+](C)c(-c3ccccc3)c2)cc1-c1ccccc1 | 13 | 8 | -10 | 93* | 77
O=[N+]([O-])c1ccc(O)c(-c2cc(C(F)(F)F)nc(-c3ccccc3)n2)c1 | -7 | · | 2 | 100* | 99*
Cc1ccc(S(=O)(=O)N2C(c3ccc(Cl)cc3)CC=C(C(=O)O)C2c2ccc(F)cc2)cc1 (centres undefined) | · | 11 | · | 19 | 93*
O=[N+]([O-])c1cc(S(=O)(=O)C(F)(F)F)ccc1N1CCN(c2ccccc2)CC1 | 47* | 1 | -1 | -2 | -6
CCCCc1ccc(S(=O)(=O)c2cnc(SCC(=O)Nc3ccc(Cl)cc3)[nH]c2=O)cc1 | 4 | · | · | · | ·
COc1ccc(-c2nc3cc(C)ccn3c2NCc2ccc3c(c2)OCO3)cc1 | 54* | -6 | -23 | -1 | 4
CCOC(=O)C1=C(C)N=c2sc(=Cc3cccc([N+](=O)[O-])c3O)c(=O)n2C1c1ccc(OC)cc1OC (centres undefined) | 1 | 41* | · | -14 | 40
O=S(=O)(NCc1ccnc(-c2cccs2)c1)c1ccc2c(c1)OCCO2 | 9 | · | · | · | ·
Oc1ccc(COc2cccc3cccnc23)c2cccnc12 | 32 | · | · | · | ·
Cc1cc(N)nc(Nc2ccc(Nc3ccccc3)cc2)n1 | 41* | · | · | · | ·
O=C(CC1SC(=O)N(c2ccccc2)C1=O)NC(=S)Nc1cccc([N+](=O)[O-])c1 (centres undefined) | 17 | · | · | · | ·
C=CCn1c(Cc2cccs2)nnc1SCC(=O)Nc1cccc2ccccc12 | · | · | -3 | · | ·
N#Cc1cccc(C(=O)N2CCCC[C@H](c3ccc(F)cc3)C2)c1 | -4 | · | · | · | ·
CC1CCC2[C@@H](C)C(=O)OC3O[C@]4(C)CCC1C32OO4 (some centres undefined) | -7 | 84* | -8 | 2 | -3
CN(C)c1ccc(NS(=O)(=O)c2cc(Cl)ccc2Cl)cc1 | 35 | 2 | -7 | 6 | -5
CC#CC[N+](C)(C)CCCCCCCC | -6 | 7 | 0 | 4 | 5
Cc1cccc2sc(N(CCCn3ccnc3)C(=O)c3ccc(Cl)s3)nc12 | 21 | · | · | · | ·
Cc1ccccc1OCC(=O)NCC(c1ccc(N(C)C)cc1)N(C)C (centres undefined) | 0 | · | · | · | ·
O=C(O)CN1C(=O)/C(=C\c2cc(Br)ccc2OCc2ccc(Cl)cc2)SC1=S | 2 | 13 | 14 | 72 | 83
COc1ccccc1NC(=O)CSc1ccc(-c2ccccn2)nn1 | 89*! | 11 | 27 | 3 | 3
O=[N+]([O-])c1ccc(C2CCCCC2=NOCc2ccc(F)cc2)c([N+](=O)[O-])c1 (centres undefined) | 45* | 17 | · | 3 | -17
O=C(NN=Cc1cccs1)c1ccc2nc[nH]c2c1 | -14 | · | · | · | ·
SMILES | PriA SSB inh | Mtb hypoxia inh | CCHFV vOTU inh | RN4220 kill | Sa ugtP lethal
Oc1c(C2=NCCNC(C(F)(F)F)=C2)ccc2ccccc12 | 45* | 16 | 19 | 0 | -18
O=C(Nc1ccc(SCCCC(=O)N2CCN(c3ccccc3)CC2)nn1)C1CC1 | 0 | · | · | · | ·
O=C(Nc1nc(-c2ccccn2)cs1)c1ccc(Cl)cc1 | 73* | · | · | · | ·
CN(CC(=O)Nc1ccc(OC(F)(F)F)cc1)C(=O)/C=C/c1cc2c(cc1[N+](=O)[O-])OCO2 | -9 | 30* | 7 | 2 | -2
Cc1ccc(C2C3=C(CC(C)(C)CC3=O)NC3=C2C(=O)c2ccccc23)cc1 (centres undefined) | 51* | 13 | -6 | 1 | -10
COc1ccc(S(=O)(=O)N2CCCC[C@@H]2CCNC(=O)C(=O)Nc2ccccc2C#N)cc1 | -23 | · | · | · | ·
CCc1ccc(CNC(=O)C2CCC(=O)N2C2CCCCC2)cc1 (centres undefined) | -16 | 5 | 8 | 4 | 6
Cc1c(Nc2ccccc2C(=O)c2ccccc2)nc2ccccc2c1-c1ccccc1 | -16 | · | · | · | ·
O=C1CCCN1CCCN=c1c([N+](=O)[O-])nn(-c2ccc(Cl)cc2)n1O | -10 | 46* | 4 | 64 | 62
Cc1occc1C(=O)Nc1nc(-c2ccccn2)cs1 | 112* | · | · | · | ·
CCOC(=O)c1c(C)sc2c1N(C(=O)CCl)c1cc(Cl)ccc1S2 | -4 | · | 2 | 64 | 93*
Cc1ccc(-c2nn(-c3ccccc3)cc2C=Nn2c(-c3ccncc3)n[nH]c2=S)cc1 | -4 | -7 | · | 24 | 5
CCOC(=O)c1ccc2c(c1)n(CC)c(/C=C/N(C)c1ccccc1)[n+]2CC | -7 | 5 | -18 | 19 | 6
COc1ccccc1N1CCN(C(=O)c2csc3nc(-c4ccc(F)cc4)cn23)CC1 | 20* | · | · | · | ·
Cc1ccc(/C=C/S(=O)(=O)N2C3CCC2COC3)cc1 | -19 | · | · | · | ·
CC(=O)Oc1c(C)c2c3c(c1OC(C)=O)[C@@H](C)CC[C@@H]3[C@@H](C)C[C@H]2C=C(C)C | -2 | 9 | 7 | -10 | 86*
O=C(CN1C(=O)CCC1=O)Nc1nc(-c2ccc3ccccc3c2)cs1 | -2 | -1 | -3 | -2 | -12
Oc1ccc(Cc2ccccc2)c2cccnc12 | 9 | 2 | 10 | 7 | -3
Nc1nc(C2C(=O)CCCC2=O)cs1 | 58* | -1 | 9 | 6 | -3
Cc1cccc(Nc2nc(-c3ccccn3)cs2)n1 | 95* | 8 | -3 | 28 | -25
COc1ccc(N=Nc2cc(C)c(O)c(CN3CCCCC3)c2)cc1 | 54* | -4 | -8 | 1 | 15
CCCCCCCn1c2c(c(=N)c3ccccc31)CCC2 | -4 | 6 | -6 | 25 | 89*
O=[N+]([O-])c1ccc(N2CCCC2)cc1N1CCCCCC1 | 61* | · | · | · | ·
COc1cc(/C=C2\SC(=S)N(NS(=O)(=O)c3ccccc3)C2=O)ccc1O | -7 | 11 | 18 | 57 | 31
CCOC(=O)c1ccc(N2Cc3ccccc3C2=NC(=O)c2cccc([N+](=O)[O-])c2)cc1 | 2 | 10 | -1 | 10 | 18
SMILES | PriA SSB inh | Mtb hypoxia inh | CCHFV vOTU inh | RN4220 kill | Sa ugtP lethal
N#Cc1ccc(Cl)cc1NC(=O)C(=O)NCC[C@H](O)c1ccco1 | -20 | · | · | · | ·
COc1cccc2sc(N(CCCn3ccnc3)C(=O)c3ccco3)nc12 | 57* | · | · | · | ·
CCCC(=O)N1CCN(c2ccc(NC(=S)NC(=O)c3cccc(C)c3)cc2)CC1 | 19 | 3 | -11 | 94 | +
N#CC1=C(N)Oc2n[nH]c(-c3ccccn3)c2C1c1c(F)cccc1Cl (centres undefined) | 42* | 7 | -13 | 18 | 14
O=C(c1ccccc1)c1c2c(cc3sc4ccccc4[n+]13)-c1cccc3cccc-2c13 | 28 | 24 | 3 | 100* | 100*
Cc1nnc(C2CCN(C(=O)c3cc(-c4cccs4)on3)CC2)s1 | -19 | · | · | · | ·
COc1ccc(N/C(C)=C/C(=S)Nc2ccccc2)cc1 | 43* | 4 | 0 | -1 | 5

From PubChem
